Entries with a potency or affinity are not part of this list. Active and inactive are the calls of the source.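 The calls were made as follows: active = signal drop whose fitted half-maximal potency is at most twice the top valid dose tested; inconclusive = flat curve inhibiting 30 to 70 percent, or a poor fit; inactive = the rest.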
Target: Endoplasmic reticulum aminopeptidase 2 (Homo sapiens) (UniProt Q6P179)
Assay: ERAP2 aminopeptidase inhibitors, dose response, selectivity assay for selective ERAP1 modulator project, biochemical, fluorescence plate reader, cherry-picked, set 2 (AID 743320)
Conditions: recombinant ERAP2, Arg-AMC fluorescence, 1 h; series mostly up to 11 µM

Chain of Endoplasmic reticulum aminopeptidase 2 (Homo sapiens) (Q6P179 whole entry, looked up): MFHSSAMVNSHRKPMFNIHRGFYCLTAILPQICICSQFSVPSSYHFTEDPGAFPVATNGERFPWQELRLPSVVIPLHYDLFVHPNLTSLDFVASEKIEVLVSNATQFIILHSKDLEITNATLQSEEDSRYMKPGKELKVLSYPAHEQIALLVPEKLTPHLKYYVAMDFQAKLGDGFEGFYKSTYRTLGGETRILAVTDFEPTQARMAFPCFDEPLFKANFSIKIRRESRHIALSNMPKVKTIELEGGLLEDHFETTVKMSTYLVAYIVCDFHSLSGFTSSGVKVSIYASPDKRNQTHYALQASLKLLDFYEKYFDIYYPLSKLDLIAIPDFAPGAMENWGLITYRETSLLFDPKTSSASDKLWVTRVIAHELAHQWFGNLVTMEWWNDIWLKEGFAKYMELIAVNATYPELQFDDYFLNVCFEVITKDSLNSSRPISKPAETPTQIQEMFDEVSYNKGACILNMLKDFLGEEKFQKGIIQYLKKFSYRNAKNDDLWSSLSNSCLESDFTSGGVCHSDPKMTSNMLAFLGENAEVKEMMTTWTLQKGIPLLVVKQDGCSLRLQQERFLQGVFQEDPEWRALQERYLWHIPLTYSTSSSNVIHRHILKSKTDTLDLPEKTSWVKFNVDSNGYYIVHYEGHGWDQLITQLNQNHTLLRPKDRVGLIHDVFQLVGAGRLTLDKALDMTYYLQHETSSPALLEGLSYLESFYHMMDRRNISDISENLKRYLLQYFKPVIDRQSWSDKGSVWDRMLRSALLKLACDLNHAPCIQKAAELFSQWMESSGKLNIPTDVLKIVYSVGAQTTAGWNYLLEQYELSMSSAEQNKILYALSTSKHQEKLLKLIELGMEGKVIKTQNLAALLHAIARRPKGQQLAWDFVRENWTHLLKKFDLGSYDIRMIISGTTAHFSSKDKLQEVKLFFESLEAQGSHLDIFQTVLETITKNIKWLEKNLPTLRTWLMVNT

outcome, inactive:
CCCNC(=O)C[C@H]1CC[C@@H]2[C@H](COC[C@H](O)CN2C(=O)Nc2cccc(Cl)c2)O1
CCC(=O)N(C)C[C@H]1Oc2ncc(C#Cc3ccncc3)cc2C(=O)N([C@H](C)CO)C[C@H]1C
O=C(O)c1ccccc1NS(=O)(=O)c1cccc(-n2sc3ccccc3c2=O)c1
Cc1noc(C)c1NC(=O)N(C)C[C@@H]1Oc2c(NC(=O)Nc3ccccc3)cccc2C(=O)N([C@H](C)CO)C[C@@H]1C
COc1ccc(CN(C)C[C@@H]2OCCCC[C@@H](C)Oc3ccc(NS(=O)(=O)c4cccs4)cc3C(=O)N([C@H](C)CO)C[C@H]2C)cc1
C[C@@H]1CCCCO[C@@H](CN(C)Cc2ccccc2)[C@H](C)CN([C@H](C)CO)C(=O)c2cc(NS(=O)(=O)c3cccs3)ccc2O1
C[C@@H]1CCCCO[C@@H](CN(C)C)[C@@H](C)CN([C@@H](C)CO)C(=O)c2cc(NS(=O)(=O)c3ccc(Cl)cc3)ccc2O1
COc1ccc(C(=O)O)cc1S(=O)(=O)Nc1cc(C(F)(F)F)ccc1N1CCCCC1
O=C(Nc1ccc(C(F)(F)F)cc1)N1[C@@H]2CNC[C@H]1C2c1ccc(-c2ccncc2)cc1 (stereo not given in full)
COc1ccc(CN(C)C[C@@H]2OCCCC[C@@H](C)Oc3ccc(NS(=O)(=O)c4cccs4)cc3C(=O)N([C@@H](C)CO)C[C@H]2C)cc1
CCCN(C)C[C@@H]1OCCCC[C@@H](C)Oc2ccc(NS(=O)(=O)c3ccc(OC)cc3)cc2C(=O)N([C@H](C)CO)C[C@@H]1C
COc1ccc(CN(C)C[C@H]2OCCCC[C@@H](C)Oc3ccc(NS(=O)(=O)c4cccs4)cc3C(=O)N([C@@H](C)CO)C[C@H]2C)cc1
COc1ccc(S(=O)(=O)N(C)C[C@@H]2Oc3ncccc3C(=O)N([C@H](C)CO)C[C@@H]2C)cc1
C[C@@H]1CCCCO[C@@H](CN(C)Cc2ccc(C(=O)O)cc2)[C@@H](C)CN([C@H](C)CO)C(=O)c2cc(NC(=O)Nc3cccc4ccccc34)ccc2O1
CCCN(C)C[C@@H]1OCCCC[C@@H](C)Oc2ccc(NS(=O)(=O)c3ccc(C)cc3)cc2C(=O)N([C@@H](C)CO)C[C@@H]1C
N#Cc1c(N)n(CCNC(=O)c2ccccc2)c2nc3ccccc3nc12
C[C@@H]1CCCCO[C@@H](CN(C)C)[C@H](C)CN([C@@H](C)CO)C(=O)c2cc(NC(=O)Nc3ccc(C(F)(F)F)cc3)ccc2O1
COc1cc2cc(C(=O)N3CCN(Cc4ccc5c(c4)OCO5)CC3)c(=O)oc2cc1OC
O=C(C[C@@H]1CC[C@@H]2[C@H](COC[C@H](O)CN2C(=O)Nc2cccc(Cl)c2)O1)N1CCCCC1
C[C@@H]1CCCCO[C@@H](CN(C)CC2CCCCC2)[C@H](C)CN([C@@H](C)CO)C(=O)c2cc(NC(=O)Nc3ccccc3)ccc2O1
COc1cccc(S(=O)(=O)N(C)C[C@@H]2Oc3ncccc3C(=O)N([C@H](C)CO)C[C@@H]2C)c1
C[C@H]1CN([C@@H](C)CO)C(=O)c2cccc(NC(=O)Nc3ccc(C(F)(F)F)cc3)c2O[C@@H]1CN(C)C
CCCNC(=O)C[C@@H]1CC[C@@H]2[C@H](COC[C@H](O)CN2C(=O)Nc2cccc(Cl)c2)O1
Cc1noc(C)c1NC(=O)Nc1ccc2c(c1)C(=O)N([C@H](C)CO)C[C@@H](C)[C@@H](CN(C)Cc1ccc(C(F)(F)F)cc1)OCCCC[C@@H](C)O2
CCCCc1cc(=O)oc2cc(O)ccc12
Cc1noc(C)c1S(=O)(=O)N(C)C[C@@H]1OCCCC[C@@H](C)Oc2ccc(NS(=O)(=O)c3cccs3)cc2C(=O)N([C@@H](C)CO)C[C@@H]1C
C[C@@H]1CCCCO[C@H](CN(C)Cc2ccc(C(=O)O)cc2)[C@H](C)CN([C@@H](C)CO)C(=O)c2cc(NC(=O)Nc3ccc(C(F)(F)F)cc3)ccc2O1
C[C@H]1CN([C@@H](C)CO)C(=O)c2cccc(NC(=O)Nc3ccc(F)cc3)c2O[C@@H]1CN(C)C(=O)Nc1ccc2c(c1)OCO2
COc1ccc(CN(C)C[C@H]2OCCCC[C@@H](C)Oc3ccc(NS(=O)(=O)c4cccs4)cc3C(=O)N([C@H](C)CO)C[C@H]2C)cc1
Cc1ccc(S(=O)(=O)Nc2ccc3c(c2)C(=O)N([C@@H](C)CO)C[C@H](C)[C@H](CN(C)C)OCCCC[C@@H](C)O3)cc1

Source: PubChem BioAssay AID743320 (Broad Institute, 2014)
